Screens (PubChem)
TRHR ag: agonists of human TRH receptor; activation, % at 2 µM; 0.18% of 360,000 active; P34981; AID 493084; TRHR cells, calcium flux fluo-8, FDSS agonist mode; in the data active = activation above about 30%; also: 0% is about no effect
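TRHR-expressing cells loaded with fluo-8 calcium dye; 23 nL library compound pin-transferred, kinetic FDSS fluorescence (Ex 480/Em 530) recorded about 180 s for agonist-induced calcium release, before a 10 nM TRH EC20 addition for potentiator mode.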
GRP78 ERSR act: inducers of ER stress response in human glioma cells; Potency, µM, inactives show at the top dose activation, actives largely listed as activators; AID 602332; 0.02% of 420,000 active; U87-MG GRP78 promoter luciferase reporter, 16 h; active = well fitted activation curve with a large enough effect; also: potency is read from the fitted curve at half-maximal effect; series mostly up to about 76 µM; % of control where 0% means no effect; nearly all actives have a fitted effect of over 35% in size
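ERSR induction read as luciferase luminescence (Bright-Glo, 10 min at room temperature) in stably transfected human U87-MG glioma cells exposed to compounds for 16 h, using GRP78 as sensor.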
TRPML1 inh: inhibitors of human TRPML1 channel | TRPML1-inducible cells, Ca2+ dye fluorescence, FDSS; active compounds read low; inhibition of EC80 agonist-evoked calcium signal | activity change, negative = inhibition, % (test concentration not listed) | 0.02% of 390,000 active; in the data active = activity change below about -50%;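 also: stimulus is agonist 54-4 at its EC80 concentration; % is scaled to controls: 0 for no effect and ±100 for the full control effect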
Target sequence (Q9GZU1 whole entry, looked up): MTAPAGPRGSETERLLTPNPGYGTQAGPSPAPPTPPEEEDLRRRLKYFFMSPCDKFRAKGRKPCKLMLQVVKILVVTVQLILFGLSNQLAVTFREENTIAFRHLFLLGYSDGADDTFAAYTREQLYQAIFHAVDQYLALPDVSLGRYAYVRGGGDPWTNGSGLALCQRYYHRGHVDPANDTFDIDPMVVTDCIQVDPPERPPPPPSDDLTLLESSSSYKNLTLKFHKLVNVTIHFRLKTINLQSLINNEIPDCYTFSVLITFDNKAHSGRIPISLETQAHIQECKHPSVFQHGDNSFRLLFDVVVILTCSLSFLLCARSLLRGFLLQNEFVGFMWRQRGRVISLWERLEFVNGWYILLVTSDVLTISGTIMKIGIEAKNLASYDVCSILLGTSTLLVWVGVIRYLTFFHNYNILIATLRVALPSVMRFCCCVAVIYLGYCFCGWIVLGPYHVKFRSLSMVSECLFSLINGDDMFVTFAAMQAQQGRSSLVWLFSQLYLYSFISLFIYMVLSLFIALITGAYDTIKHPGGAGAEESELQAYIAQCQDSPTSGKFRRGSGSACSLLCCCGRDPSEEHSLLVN
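TRPML1-DL cells, Tet-induced overnight (~16 h, 37 °C) at 1,500 cells/well, were loaded with Ca8 no-wash dye plus quencher for 45-90 min at room temperature. Compounds were pinned during FDSS kinetic reading; agonist 54-4 at EC80 (4 uM final) then added.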
TRHR enhancer: TRH receptor (human) allosteric enhancement | TRHR cells, fluo-8 calcium fluorescence, EC20 TRH enhancement | enhancement, % at 2 µM | 0.66% of 360,000 active | AID 493056; in the data active = enhancement above about 30%; also: 0% is about no effect
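Enhancer read-out: after compound pinning and an initial kinetic agonist-mode read, an EC20 of TRH (10 nM final) was injected and fluo-8 calcium signal (Ex 480/Em 530) followed at 1 s/cycle for 100 cycles in TRHR-expressing cells.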
TRPML1 ag: agonists of human TRPML1 channel; Q9GZU1; TRPML1-expressing cells, Ca2+ dye fluorescence, FDSS; activation, % (no concentration beside the values); 0.12% of 410,000 active; in the data active = activation above about 50%; also: 0% is about no effect
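Agonist activity was taken from a 110 s kinetic Ca2+ dye read on the FDSS after pinning compounds onto TRPML1-DL cells. The cells were seeded at 1,500/well with Tet inducer, incubated about 16 h, then dye-loaded at room temperature.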
Numbers without * were called inactive; ? = inconclusive; · = no result shown. Sampled rows, rich in hits. Any-hit rate of the full collection: about 0.8%.

SMILES | TRHR ag | GRP78 ERSR act | TRPML1 inh | TRHR enhancer | TRPML1 ag
CN(C)c1ccc(/C=C/C(=O)c2cccnc2)cc1 | 95.4* | 1.8% | -24.9 | 6.4 | 114.5*
CCOc1cc(CNCc2cccnc2)ccc1OCC(=O)NC(C)(C)C | -0.4 | -3.4% | -6.4 | 36.4* | -0.1
CCc1ccc(NC(=O)c2sc3nc(C)cc(C)c3c2NC(=O)c2ccccc2OC)cc1 | 0.0 | 2.5% | 2.6 | 39.9* | 1.6
Cc1cccc(NC(=S)N2CCC(N(C)CC3CCCO3)CC2)c1 (configuration not stated) | -0.2 | -3.6% | 17.1 | -1.4 | 0.5
OC1(c2cccnc2)CCN(Cc2ccc3c(c2)CN(Cc2cccc4nccnc24)CCO3)CC1 | · | -3.4% | · | · | ·
Cc1ccc(C(=O)NNC(=S)NC(=O)c2ccc(Cl)cc2)cc1 | · | ? | -17.0 | · | 60.8*
CCOc1ccccc1-n1c(=S)sc2c(=O)n(-c3ccc(C)cc3)c(=S)[nH]c21 | 1.5 | -2.0% | ? | 8.1 | 66.3*
COc1cc(/C=C(\C#N)c2nc3ccccc3o2)ccc1O | 77.8* | 9.9% | -2.6 | 6.2 | 53.1*
CN1CCN(C(=O)C2=C[C@@H](C3CC3)C[C@@H](OCc3ccc(CO)cc3)O2)CC1 | 0.4 | -7.3% | -8.2 | 31.4* | -0.6
CCOC(=O)COc1cc(Br)c(/C=N/Nc2ccccc2)cc1OC | -0.3 | 35.5µM* | 7.1 | -0.6 | 0.3
Cc1ccc(S(=O)(=O)Cc2ccc(C(=O)N3CCC(C(N)=O)CC3)o2)cc1 | 0.2 | -3.8% | 1.7 | 35.8* | -0.1
O=C1N(c2ccc3c(c2)OCCO3)C(c2ccccc2)C1(F)F (configuration not stated) | -0.4 | 7.1% | 9.3 | -7.2 | 3.0
O=C(NN=Cc1c(O)ccc2ccccc12)c1ccc2c(c1)OCO2 | · | -0.9% | -20.8 | · | 7.1
O=c1c2ccc([N+](=O)[O-])c3cccc(c32)c2nc3ccccc3n12 | 2.8 | · | · | -5.1 | ·
O=C1c2ccccc2C(=O)N1Cc1nc2ccccc2c(=O)n1Cc1ccco1 | -0.1 | -4.6% | 26.7 | 5.5 | 0.1
CC1CCCCN1C(=O)Cn1c(=O)oc2cc(S(=O)(=O)N3CCCC3)ccc21 (configuration not stated) | -2.2 | -3.9% | 0.0 | 33.7* | -0.5
CC(C)Cn1c(CN2C(=O)c3ccccc3C2=O)nc2ccccc2c1=O | 0.3 | -0.8% | -7.0 | 30.0* | 0.1
N#CC(C#N)=C1C=C2C=C(N3CCOCC3)CCC2CC1 (configuration not stated) | 231.4* | 0.8% | -6.9 | -20.0 | 123.1*
COC(=O)[C@@H]1CCCN1C(=O)c1c(OC)cc(=O)n2c1CCN(Cc1cc(OC)ccc1F)CC2 | · | -3.3% | · | · | ·
COc1cccc(-c2nc3ccc(O)cc3c(=O)o2)c1 | 0.0 | 6.0% | -4.5 | 35.8* | -0.5
COc1ccc(C(=O)NCC2Cc3cc(C)cc(-c4cc(C(C)=O)ccc4F)c3O2)c(OC)c1OC (configuration not stated) | · | -0.8% | · | · | ·
Cc1ccc(/C=N/NC(=O)c2nnn(-c3nonc3N)c2CN(C)C)o1 | -0.7 | -5.5% | 5.9 | 32.4* | -0.2
Cc1ccc(C(=O)Nc2nnc(S(=O)(=O)N3CCCCCC3)s2)cc1 | -0.2 | -5.8% | -3.5 | 4.7 | -0.2
Cc1ccc(C)c(NC(=O)CSc2nnc(-c3ccco3)o2)c1 | -0.3 | -0.8% | -21.8 | 32.2* | -0.8
C[C@@H]1C[C@@H](CC(=O)NCC2Cc3cccc(-c4ccncc4)c3O2)NC(=S)N1 (some centres not stated) | · | -2.3% | · | · | ·
SMILES | TRHR ag | GRP78 ERSR act | TRPML1 inh | TRHR enhancer | TRPML1 ag
CCc1ccc2c(Cl)c(C(=O)N/N=C/c3c[nH]c4ccccc34)sc2c1 | 1.8 | 3.4% | 0.1 | 7.5 | 0.0
COc1ccc(-c2cc(C(=O)NCCc3ccccc3)c3c(-c4ccccc4)[nH]nc3n2)cc1OC | -0.9 | -1.4% | -5.5 | 4.4 | 1.4
CNC(=O)[C@@H]1C[C@H](Sc2nc3ccccc3[nH]2)CN1Cc1ccccc1C(F)(F)F | · | -2.5% | · | · | ·
COc1cc(=O)n2c(c1C(=O)NC(C)c1ccco1)CCN(C(=O)c1cccc(C)c1C)CC2 (configuration not stated) | · | 1.9% | · | · | ·
CCC(C)(C)C1CCc2c(sc(NC(=O)C3c4ccccc4Oc4ccccc43)c2C(N)=O)C1 (configuration not stated) | -1.0 | -0.5% | -2.5 | 43.1* | -0.2
Cc1nn2c(-c3cccc(NC(=O)c4ccco4)c3)nnc2c2ccccc12 | -1.4 | -4.4% | -11.3 | 13.5 | 0.8
COc1ccc2c(c1)-c1nc(-n3ncc(C(=O)NCc4cccnc4)c3C3CC3)ncc1CC2 | · | -4.7% | · | · | ·
COCCCn1c(=O)/c(=C/c2ccccc2OC(F)F)s/c1=C(\C#N)C(=O)NCCOC | · | -1.1% | -3.2 | · | 1.5
Cc1occc1C(=O)Nc1cccc(-c2nc(CNC(=O)c3cccc(C#CC(C)(C)O)c3)c(C)o2)c1 | · | -5.3% | · | · | ·
COc1ccccc1CCn1cc(C#N)c(=O)[nH]c1=O | 0.3 | -4.6% | -16.5 | 8.3 | 2.1
CCOc1ccccc1NC(=O)c1ccc(S(=O)(=O)N2CCCCC2)cc1 | -0.6 | -8.3% | -3.4 | 32.1* | 1.8
CCOC(=O)/C=C/C(=O)Nc1ccc(-c2nnc3n2CCCCC3)cc1 | 0.4 | -1.0% | -8.3 | 8.5 | -0.8
Cn1c(SCc2ccccc2)nnc1C1CCCN(Cc2cccc3ncccc23)C1 (configuration not stated) | · | -4.4% | · | · | ·
COC1=C/C(=C/c2c(N)n3nc(CC(=O)N4CCCC4)sc3nc2=O)C=CC1=O | 13.6 | -1.0% | -12.3 | -0.6 | 2.2
CN1CCCN(C(=O)CSc2ccccc2)CC1 | 0.4 | 1.6% | -2.4 | 31.4* | 0.2
Cc1ccc(NC(=S)N2CCC(N(C)CC3CCCO3)CC2)cc1C (configuration not stated) | -0.2 | 1.3% | 13.9 | 31.1* | 0.1
O=C(NCCN1CCOCC1)c1cnn(-c2nccc(-c3cc4ccccc4o3)n2)c1C1CC1 | · | -4.4% | · | · | ·
O=C1/C(=C\c2ccc(O)c(O)c2)SC(=S)N1Cc1ccccc1 | -0.9 | -5.3% | -6.7 | -1.6 | 26.9
Cc1ccc(C2C(C(=O)c3cccs3)=C(O)C(=O)N2c2nnc(C)s2)cc1 (configuration not stated) | 55.6* | -0.1% | 5.7 | 0.5 | -0.1
COc1ccccc1C(=O)N(Cc1cc2cccc(C)c2nc1N1CCC(O)CC1)C1CC1 | · | -3.4% | · | · | ·
O=C(CSc1nnc(-c2ccccc2Cl)o1)Nc1ccccn1 | -2.0 | -9.0% | 48.8 | 4.4 | 0.3
CC(=O)Oc1ccc(C(=O)Nc2ccc(S(=O)(=O)N3CCOCC3)cc2)cc1 | 1.4 | -3.9% | 12.0 | 40.7* | -0.1
Cc1ccc(S(=O)(=O)N2C[C@@H]3[C@H]4CC[C@H](C4)[C@@H]3[C@@H](C)C2CC(=O)c2ccccc2)cc1 (some centres not stated) | · | -2.9% | -25.3 | · | 4.1
CCCOc1ccc(Cc2nn3c(=O)/c(=C/c4ccco4)sc3nc2=O)cc1 | 0.1 | -3.8% | 0.1 | 2.7 | 50.4*
